Test results published in PubChem BioAssay (EPA / NIEHS).
Inconclusive results are not listed. Calls of active or inactive are those of the source. Rule for the calls, unless noted: active = hit-call score of the fitted dose curve at least 0.9, where 1 is the maximum; inconclusive = response in the unintended direction; inactive = score below 0.9.

system: not listed separately; experiment: ATG_M_06_TRANS: Attagene TRANS-FACTORIAL HepG2 Assay for M06 Transcription Factor (Internal Marker) (AID 2282983); details: HepG2 Attagene TRANS M06 internal marker reporter
Procedure, shortened: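 Human liver HepG2 cells bearing transiently transfected chimeric NR-GAL4 reporter units were treated with chemicals for 24 h. Total RNA was reverse-transcribed, reporter sequences amplified and labelled, then quantified by capillary electrophoresis. Activity was fitted upward relative to DMSO.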

outcome, inactive:
O=C1CCCC(=O)O1
Cc1ccc(N/N=c2\c(=O)cc/c(=N/Nc3ccc(S(=O)(=O)O)cc3)c2=O)c(C)c1
CC(C)(Oc1ccc(C2CC2(Cl)Cl)cc1)C(=O)O (stereo not given)
CCCNC(=O)NS(=O)(=O)c1ccc(Cl)cc1
O=S1(=O)OC(c2ccc(O)cc2)(c2ccc(O)cc2)c2ccccc21
O=c1c2ccccc2nnn1CCl
CO[Si](OC)(OC)c1ccccc1
CC(C)=CCC[C@H](C)CCO
CC(=O)OC(C)C
O=S(=O)(O)CC(O)CCl (stereo not given)
NNC(=O)c1cccc(C(=O)NN)c1
COC=O
CCCCCCCC(C)=O
CC(=O)OCc1ccco1
CCOc1ccc(N)c([N+](=O)[O-])c1
COC(=O)/C=C/C(C)=C\C=C\C(C)=C\C=C\C=C(C)\C=C\C=C(C)\C=C\C(=O)O
CCN(CC#N)c1cccc(C)c1
OCCc1ccncc1
Cc1cc(C)c(C)c(C)c1
COc1cc(C)ccc1C(C)C
N#CCc1ccc(Cl)cc1Cl
C=CC=CC=CCCCCC
O=C(O)c1cc2ccccc2nc1C(=O)O
[Cl][In]([Cl])[Cl]

system: not listed separately; experiment: ATG_M_32_TRANS: Attagene TRANS-FACTORIAL HepG2 Assay for M32 Transcription Factor (Internal Marker) (AID 2282984); details: HepG2 Attagene TRANS M32 internal marker reporter;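 note: transcript level of a background control reporter unit measured by RT-PCR and capillary electrophoresis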
Procedure, shortened: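 Internal-marker readout from a multiplexed transcription reporter panel. HepG2 cells were transfected with GAL4-UAS reporter units, treated 24 hours, and reporter transcript levels determined by fluorescence after RT-PCR and capillary separation.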

outcome, inactive:
O=C1CCCC(=O)O1
O=CC1CC1
Cc1ccc(N/N=c2\c(=O)cc/c(=N/Nc3ccc(S(=O)(=O)O)cc3)c2=O)c(C)c1
O=C1C(N(CO)C(=O)NCO)N(CO)C(=O)N1CO (stereo not given)
CC(C)(Oc1ccc(C2CC2(Cl)Cl)cc1)C(=O)O (stereo not given)
CCCCCCCC[N+](C)(CCCCCCCC)CCCCCCCC
CCCNC(=O)NS(=O)(=O)c1ccc(Cl)cc1
S=C(NC1CCCCC1)NC1CCCCC1
O=c1c2ccccc2nnn1CCl
CO[Si](OC)(OC)c1ccccc1
C=CC(=O)NC(C)(C)CS(=O)(=O)O
C1CN(SSN2CCOCC2)CCO1
C=C[Si](OC(C)=O)(OC(C)=O)OC(C)=O
O=S(=O)(O)CC(O)CCl (stereo not given)
NNC(=O)c1cccc(C(=O)NN)c1
COC=O
CCCc1ccc(OC)cc1
CCCCCCCC(C)=O
CC(=O)OCc1ccco1
COC(=O)/C=C/C(C)=C\C=C\C(C)=C\C=C\C=C(C)\C=C\C=C(C)\C=C\C(=O)O
CCN(CC#N)c1cccc(C)c1
Cc1cc(C)c(C)c(C)c1
COc1cc(C)ccc1C(C)C
N#CCc1ccc(Cl)cc1Cl
C=CC=CC=CCCCCC

target: Nuclear receptor subfamily 4 group A member 2 (Homo sapiens) (UniProt P43354); experiment: ATG_NURR1_TRANS: Attagene TRANS-FACTORIAL HepG2 Assay for human Nuclear Receptor Related Protein 1 (NURR1) (AID 2282985); details: HepG2 Attagene TRANS reporter, mRNA readout
Sequence (P43354 whole entry, looked up): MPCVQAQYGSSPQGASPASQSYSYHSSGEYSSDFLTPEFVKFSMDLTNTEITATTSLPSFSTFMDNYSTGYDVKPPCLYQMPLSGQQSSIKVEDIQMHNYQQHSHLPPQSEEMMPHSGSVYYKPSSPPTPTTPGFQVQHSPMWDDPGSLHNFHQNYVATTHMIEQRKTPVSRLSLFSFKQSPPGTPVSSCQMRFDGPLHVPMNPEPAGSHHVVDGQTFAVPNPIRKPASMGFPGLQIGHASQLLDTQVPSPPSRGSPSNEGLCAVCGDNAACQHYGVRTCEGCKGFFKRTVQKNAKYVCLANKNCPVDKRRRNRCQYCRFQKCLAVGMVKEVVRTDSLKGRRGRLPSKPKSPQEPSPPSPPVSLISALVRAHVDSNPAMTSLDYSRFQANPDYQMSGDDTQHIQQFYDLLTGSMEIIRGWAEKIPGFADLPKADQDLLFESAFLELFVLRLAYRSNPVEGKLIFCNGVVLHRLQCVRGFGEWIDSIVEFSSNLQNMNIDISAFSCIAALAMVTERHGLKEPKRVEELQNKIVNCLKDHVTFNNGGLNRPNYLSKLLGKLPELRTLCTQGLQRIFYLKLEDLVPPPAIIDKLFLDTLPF
Procedure, shortened: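 Endpoint: reporter mRNA increase relative to DMSO. HepG2 cells transfected with reporter units, treated 24 h; RNA processed by RT-PCR, labelling, HpaI digestion and capillary electrophoresis.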

outcome, inactive:
Cc1ccc(N/N=c2\c(=O)cc/c(=N/Nc3ccc(S(=O)(=O)O)cc3)c2=O)c(C)c1
O=C1C(N(CO)C(=O)NCO)N(CO)C(=O)N1CO (stereo not given)
O=S1(=O)OC(c2ccc(O)cc2)(c2ccc(O)cc2)c2ccccc21
S=C(NC1CCCCC1)NC1CCCCC1
CC(C)=CCC[C@H](C)CCO
C1CN(SSN2CCOCC2)CCO1
CC(=O)OC(C)C
CCC(C)C=O (stereo not given)
CCOc1ccc(N)c([N+](=O)[O-])c1
COC(=O)/C=C/C(C)=C\C=C\C(C)=C\C=C\C=C(C)\C=C\C=C(C)\C=C\C(=O)O
CCN(CC#N)c1cccc(C)c1
Cc1cc(C)c(C)c(C)c1
COc1cc(C)ccc1C(C)C
C=CC=CC=CCCCCC
O=C(O)c1cc2ccccc2nc1C(=O)O
[Cl][In]([Cl])[Cl]

target: Transcriptional activator Myb (Homo sapiens) (UniProt P10242); experiment: ATG_Myb_CIS: Attagene CIS-FACTORIAL HepG2 Assay for human Myeloblastosis (Myb) Proto-Oncogene Transcription Factor (AID 2282986; active = hit-call score of the fitted dose curve at least 0.9, where 1 is the maximum; inactive = score below 0.9); details: HepG2 Attagene CIS-FACTORIAL Myb reporter transcription; actives raise or lower the signal
Sequence (P10242 whole entry, looked up): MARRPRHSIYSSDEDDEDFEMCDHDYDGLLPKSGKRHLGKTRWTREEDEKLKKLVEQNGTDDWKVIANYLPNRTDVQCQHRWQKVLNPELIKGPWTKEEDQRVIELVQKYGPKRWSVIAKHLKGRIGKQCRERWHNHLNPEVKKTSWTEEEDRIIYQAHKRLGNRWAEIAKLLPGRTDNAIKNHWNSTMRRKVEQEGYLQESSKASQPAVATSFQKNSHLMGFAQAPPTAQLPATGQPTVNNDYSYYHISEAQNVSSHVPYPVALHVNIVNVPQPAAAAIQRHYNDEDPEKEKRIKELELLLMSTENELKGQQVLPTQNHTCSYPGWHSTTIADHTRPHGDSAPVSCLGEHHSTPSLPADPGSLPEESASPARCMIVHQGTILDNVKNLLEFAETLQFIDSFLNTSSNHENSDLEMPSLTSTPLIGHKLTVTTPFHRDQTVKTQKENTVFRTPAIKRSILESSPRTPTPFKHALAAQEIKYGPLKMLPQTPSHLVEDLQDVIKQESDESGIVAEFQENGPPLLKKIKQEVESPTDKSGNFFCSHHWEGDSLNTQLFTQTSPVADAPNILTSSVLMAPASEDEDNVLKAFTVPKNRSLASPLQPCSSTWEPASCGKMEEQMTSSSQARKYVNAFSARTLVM
Procedure, shortened: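 Endogenous transcription factor activity at a Myb-responsive cis element is reported in human liver HepG2 cells after 24 h chemical treatment. Reporter mRNA is detected by RT-PCR and capillary electrophoresis fluorescence, with DMSO as baseline.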

outcome, inactive:
O=C1CCCC(=O)O1
O=CC1CC1
Cc1ccc(N/N=c2\c(=O)cc/c(=N/Nc3ccc(S(=O)(=O)O)cc3)c2=O)c(C)c1
O=C1C(N(CO)C(=O)NCO)N(CO)C(=O)N1CO (stereo not given)
CC(C)(Oc1ccc(C2CC2(Cl)Cl)cc1)C(=O)O (stereo not given)
CCCCCCCC[N+](C)(CCCCCCCC)CCCCCCCC
O=C(O)C(c1ccc(Cl)cc1)c1ccc(Cl)cc1
CCCNC(=O)NS(=O)(=O)c1ccc(Cl)cc1
O=S1(=O)OC(c2ccc(O)cc2)(c2ccc(O)cc2)c2ccccc21
CCOC(=O)CC(C(C)=O)C(C)=O
S=C(NC1CCCCC1)NC1CCCCC1
O=c1c2ccccc2nnn1CCl
CO[Si](OC)(OC)c1ccccc1
CCOCC(=O)O
CC(C)=CCC[C@H](C)CCO
C=CC(=O)NC(C)(C)CS(=O)(=O)O
CCCOCCOCCOCCO
C1CN(SSN2CCOCC2)CCO1
C=C[Si](OC(C)=O)(OC(C)=O)OC(C)=O
CC(=O)OC(C)C
CC1(C)S[C@@H]2[C@H](NC(=O)COc3ccccc3)C(=O)N2[C@H]1C(=O)O
O=S(=O)(O)CC(O)CCl (stereo not given)
NNC(=O)c1cccc(C(=O)NN)c1
CC/C=C\CCOC(=O)CCCCC
COC=O
CCCc1ccc(OC)cc1
CCCCCCCC(C)=O
CCC(C)C=O (stereo not given)
CC(=O)OCc1ccco1
CCOc1ccc(N)c([N+](=O)[O-])c1
COC(=O)/C=C/C(C)=C\C=C\C(C)=C\C=C\C=C(C)\C=C\C=C(C)\C=C\C(=O)O
CN1C(=O)N(C)C(O)C1O (stereo not given)
CCN(CC#N)c1cccc(C)c1
OCCc1ccncc1
Cc1cc(C)c(C)c(C)c1
COc1cc(C)ccc1C(C)C
N#CCc1ccc(Cl)cc1Cl
C=CC=CC=CCCCCC
O=C(O)c1cc2ccccc2nc1C(=O)O
[Cl][In]([Cl])[Cl]
